In PubChem BioAssay (Tox21):
“And” between values parts separate entries of the source, which are not always exact repeats. Identical values can stand only once. Records with an inconclusive call do not appear. Entries that show only a call come without a potency. A structure can be active in one record and inactive in another. The source made the active and inactive calls. The call rests on the fitted dose curve; in most records, active means well fitted inhibition curve with a large enough effect in the signal ratio in the repeat runs (not every such curve was filed as active); inconclusive means weak or mixed curves; inactive means flat fitted curve, though single readings scatter; the % refers to the signal ratio.

Target: Progesterone receptor (Homo sapiens) (UniProt P06401)
Sequence (P06401 whole entry, looked up): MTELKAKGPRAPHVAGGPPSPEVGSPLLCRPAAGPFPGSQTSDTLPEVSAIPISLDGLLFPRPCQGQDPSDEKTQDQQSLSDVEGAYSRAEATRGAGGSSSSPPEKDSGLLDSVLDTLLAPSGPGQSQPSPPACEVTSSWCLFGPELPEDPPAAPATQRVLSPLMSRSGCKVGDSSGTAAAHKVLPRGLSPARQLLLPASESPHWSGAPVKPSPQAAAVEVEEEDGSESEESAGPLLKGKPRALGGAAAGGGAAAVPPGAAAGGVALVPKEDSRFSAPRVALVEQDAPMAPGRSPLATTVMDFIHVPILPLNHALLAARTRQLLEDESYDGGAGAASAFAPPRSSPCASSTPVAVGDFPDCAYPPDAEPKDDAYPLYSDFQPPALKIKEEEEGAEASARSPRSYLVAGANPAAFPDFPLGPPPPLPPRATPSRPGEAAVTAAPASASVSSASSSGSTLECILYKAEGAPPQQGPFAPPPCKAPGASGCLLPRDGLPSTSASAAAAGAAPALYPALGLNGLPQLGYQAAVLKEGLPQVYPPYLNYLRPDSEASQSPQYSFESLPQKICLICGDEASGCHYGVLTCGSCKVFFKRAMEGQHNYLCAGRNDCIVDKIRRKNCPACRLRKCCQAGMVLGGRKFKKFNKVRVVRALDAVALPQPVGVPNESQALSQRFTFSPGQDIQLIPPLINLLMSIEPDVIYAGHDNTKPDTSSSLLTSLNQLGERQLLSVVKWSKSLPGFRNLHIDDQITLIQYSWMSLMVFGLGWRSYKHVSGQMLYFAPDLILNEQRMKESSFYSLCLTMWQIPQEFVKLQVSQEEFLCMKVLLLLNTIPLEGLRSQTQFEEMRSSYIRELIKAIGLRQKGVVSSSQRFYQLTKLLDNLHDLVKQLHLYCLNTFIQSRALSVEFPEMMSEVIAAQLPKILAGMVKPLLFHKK
Test: qHTS assay to identify small molecule antagonists of the progesterone receptor (PR) signaling pathway (AID 1346795)
Settings: PR-UAS-bla HEK293T, beta-lactamase FRET ratio, 16 h; series mostly up to 92.4 µM
Text: National Center for Advancing Translational Sciences [NCATS]
NIH Chemical Genomics Center [NCGC]
U.S. Environmental Protection Agency [EPA]
National Institutes of Environmental Health Sciences [NIEHS]
National Toxicology Program [NTP]
U.S. Food and Drug Administration [FDA]
Progesterone receptor (PR), a nuclear hormone receptor, plays an important role in development, metabolic homeostasis and reproduction. […] Endocrine disrupting chemicals (EDCs) and their interactions with steroid hormone receptors like PR causes disruption of normal endocrine function. To identify the compounds that inhibit PR signaling, a PR-UAS-bla GripTite cell line i.e. PR-UAS-bla HEK293T (Invitrogen, Carlsbad, CA, USA) containing a beta-lactamase reporter gene under the control of an Upstream Activator Sequence (UAS) was used to screen Tox21 10K compound library.
Tox21 Assay Protocol Summary:
PR-UAS-bla HEK293T cells were dispensed at 3,000 cells/4 uL of assay medium containing 2% charcoal stripped FBS per well into black wall/clear-bottom 1536-well plates using a Multidrop Combi (ThermoFisher Scientific, Waltham, MA) dispenser. After the assay plates were incubated at a 37C and 5% CO2 for 6 hr, 23 nL of compounds dissolved in DMSO, positive controls or DMSO only was transferred to the assay plate by a Pintool station (Kalypsys, San Diego, CA), followed by addition of 1 uL (1nM as final concentration) of Promegestone (R5020) in assay medium using a BioRAPTR FRD (Flying Reagent Dispenser, Aurora Discovery, San Diego, CA). The plates were incubated at 37C and 5% CO2 for 16 hr. Then 1 uL of LiveBLAzer B/G FRET substrate was added using a FRD. After the plates were incubated at room temperature for 2 hours, fluorescence intensity was measured by an Envision plate reader (PerkinElmer, Shelton, CT).
Potency means the concentration at half of the fitted maximal effect.

Row | Structure (SMILES) | Potency
1 | CCCNC(C)C(=O)Nc1ccccc1C (stereo not given) | inactive
2 | C[N+]1([O-])CCOCC1 | inactive
3 | COC(c1ccccc1)(c1ccccc1)[C@H](Oc1nc(C)cc(C)n1)C(=O)O | inactive
4 | COc1cc(C(=S)N2CCOCC2)ccc1O | inactive
5 | CNC1(C)C2CCC(C2)C1(C)C (stereo not given) | inactive
6 | CC(C(O)c1ccc(O)cc1)N1CCC(Cc2ccccc2)CC1 (stereo not given) | inactive
7 | CC(C)CCOC(=O)c1ccc(N(C)C)cc1 | inactive
8 | OCCN1CCNCC1 | inactive
9 | CC(C)(C)c1ccccc1 | inactive
10 | CCCCOCCOC(=O)c1ccccc1C(=O)OCCOCCCC | 53.3 µM (active)
11 | CC(=O)CC(C)=O | inactive
12 | O=C(Cl)c1cccc(C(=O)Cl)c1 | inactive
13 | CC(=O)C1=C(C)[C@@H]2C[C@@]3(C1)[C@H](C)CC[C@H]3C2(C)C | inactive
14 | CC1=C(C=O)C(C)(C)CC=C1 | inactive
15 | O=Cc1ccc(Cl)cc1 | inactive
16 | NC(=Nc1ccccc1)Nc1ccccc1 | inactive
17 | CCn1cc(C(=O)O)c(=O)c2cc(F)c(N3CCNC(C)C3)c(F)c21 (stereo not given) | inactive
18 | COc1ccc(COC(C)=O)cc1 | inactive
19 | CC(C)CCOCc1ccccc1 | inactive
20 | CCC[C@H](N[C@@H](C)C(=O)N1[C@H](C(=O)O)C[C@@H]2CCCC[C@@H]21)C(=O)OCC | inactive

Row | Structure (SMILES) | Potency
21 | Oc1ccc(Cl)cc1Cc1cc(Cl)ccc1O | 15.6 µM (active) and 15.4 µM (active) and 18.8 µM (active)
22 | CC(C)(O)CCC(C)(C)O | inactive
23 | O=C1CC2(CCCC2)CC(=O)N1CCCCN1CCN(c2ncccn2)CC1 | inactive
24 | COC(=O)[C@H]1[C@H]2C[C@@H]3c4[nH]c5cc(OC)ccc5c4CCN3C[C@H]2C[C@@H](OC(=O)c2cc(OC)c(OC)c(OC)c2)[C@@H]1OC | inactive
25 | CC[C@@H](N)CO | inactive
26 | NCCO | inactive
27 | Cc1cc(C2(c3cc(C)c(O)cc3C)OS(=O)(=O)c3ccccc32)c(C)cc1O | 61.1 µM (active)
28 | Clc1ccc2c(c1)C(N1CCNCC1)=Nc1ccccc1O2 | 5.45 µM (active) and inactive
29 | Cc1cccc([N+](=O)[O-])c1C(=O)O | inactive
30 | O=Nc1ccc(Nc2ccccc2)cc1 | 54.5 µM (active)
31 | CO[Si](OC)(OC)c1ccccc1 | inactive
32 | CC1COC(=O)O1 (stereo not given) | inactive
33 | Cc1cc(C(C)(C)C)c(O)c(C(C)(C)C)c1 | inactive
34 | NNCCc1ccccc1 | inactive
35 | O=C1NCC2(CCN(CCc3ccccc3)CC2)O1 | inactive
36 | NCCCCCC(=O)O | inactive
37 | Cc1cccc2n[nH]nc12 | inactive
38 | c1ccc2n[nH]nc2c1 | inactive
39 | CCN(CC)C(=S)SSC(=S)N(CC)CC | 0.237 µM (active)
40 | C=CC(=O)OCCCCCCCC | inactive
